# According to PubChem BioAssay AID504832 (National Center for Advancing Translational Sciences (NCATS), 2011):
# About 18,000 (5.8%) of roughly 310,000 compounds were called active. About 22% were inconclusive and are not listed. The call rests on the fitted dose curve; in most records, active means well fitted inhibition curve with a large enough effect; inconclusive means small, poorly fitted or top-dose-only effect, or another doubt; inactive means no such curve, though single readings can be large or run the other way. The entries come from a sample that favours actives as a whole. Entries that show only a call come without a potency.
# Assay: Primary qHTS for delayed death inhibitors of the malarial parasite plastid, 48 hour incubation
# Settings: P. falciparum luciferase growth in erythrocytes; series mostly up to 28.7 µM
# How it was run: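 Parasite viability was followed by luminescence of a genomically integrated firefly luciferase. Cultures held 0.1% parasitemia at 2% hematocrit (final), incubated under 5% CO2 at 37 C.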
# Potency means the concentration at half of the fitted maximal effect.
SMILES,Potency,"activity change, negative = inhibition"
Cc1nn(-c2ccccc2)c2c1c(C)c(CCC(=O)NCC1CCCO1)c(=O)n2C (stereo unspecified),inactive,–
NC(N)=N/N=C/c1ccc(OCc2ccc(Cl)cc2Cl)cc1,9.28 µM (active),–
O=C(NCCc1ccc(Cl)cc1Cl)c1cc([N+](=O)[O-])c[nH]c1=O,inactive,–
O=C(CC1NCCNC1=O)Nc1ccc(Oc2ccccc2)cc1 (stereo unspecified),inactive,–
Cc1cccc(OCC(=O)NC(=S)Nc2ccccc2N2CCOCC2)c1,inactive,–
O=C(CCCCn1c(=O)[nH]c2ccccc2c1=O)NCc1ccc2c(c1)OCO2,inactive,–
COc1ccccc1Nc1nc(N)nc(CSC(=S)N2CCOCC2)n1,inactive,–
Cc1ccccc1NC(=O)Cc1nc(COC(=O)c2ccc(C(F)(F)F)cc2)cs1,inactive,–
NC(=O)NC(CC(=O)NNC(=O)c1ccccn1)c1ccc(Cl)cc1 (stereo unspecified),inactive,–
Cc1ccc(S(=O)(=O)N(C)CC(=O)NC2CCCC2)cc1,inactive,–
CC(C)C(=O)NCC(c1cccs1)S(=O)(=O)c1ccc(F)cc1 (stereo unspecified),inactive,–
COc1ccc(C(=O)NC2CCN(C(=S)Nc3ccccc3)CC2)cc1,inactive,–
OCC[C@H]1C[C@H](O)[C@@H](O)[C@]2(CCc3ccccc3O2)O1,inactive,–
O=C(N/N=C/c1cccc(OC(=O)c2ccc([N+](=O)[O-])cc2)c1)c1cccnc1,inactive,–
CC(C)(C)OC(=O)N1CCC(C(=O)NNC(=O)c2ccc(Cl)cc2Cl)CC1,inactive,–
Cc1cc(C)nc(N/N=C/c2ccc([N+](=O)[O-])o2)n1,–,-1.43% [at 0.00184 µM] (inactive)
C[C@@H](NC(=O)c1nc[nH]c1C(=O)N1CCN(C(=O)OC(C)(C)C)CC1)c1ccccc1,inactive,–
C=C(C)COc1ccc(-c2n[nH]c(C)c2-c2ccccc2)c(O)c1,1.85 µM (active),–
O=C(CC1C(=O)NCCN1CC(c1ccccc1)c1ccccc1)NCC1CCOCC1 (stereo unspecified),inactive,–
O=C(NC(=S)N1CCCCC1c1cccnc1)c1ccccc1 (stereo unspecified),inactive,–
NC(=O)c1cc(S(=O)(=O)NCCCc2ccco2)cs1,inactive,–
CC(CC(=O)Nc1cc(C(F)(F)F)ccc1Cl)c1ccccc1 (stereo unspecified),inactive,–
Cc1cc(=O)n2nc(N3CCC(C(=O)Nc4c(F)c(F)c(F)c(F)c4F)CC3)sc2n1,inactive,–
CCOC(=O)C1=C(c2ccccc2)NC(=S)NC1c1ccc(Cl)cc1 (stereo unspecified),inactive,–
CCCn1c(N)c(N(CCOC)C(=O)C2CCCC2)c(=O)[nH]c1=O,inactive,–
CCN(CC)CCC(c1ccc2c(c1)OCO2)c1c(OC)cc(OC)c2c(-c3ccccc3)cc(=O)oc12 (stereo unspecified),9.28 µM (active),–

SMILES,Potency,"activity change, negative = inhibition"
COc1ccc(-c2noc(C(C)NS(=O)(=O)c3ccc(NC(C)=O)cc3)n2)cc1 (stereo unspecified),inactive,–
O/N=C(\C[n+]1ccccc1)c1ccc(Br)cc1,–,-29.6% [at 0.00184 µM] (inactive)
O=C(Cc1c(Cl)cccc1Cl)NC1CC1,inactive,–
O=C(Nc1ccc(NC(=O)c2cccs2)cn1)c1ccco1,inactive,–
COc1cccc(C2CC(c3cccs3)=NN2C(=O)CSC2=NCCS2)c1OC (stereo unspecified),10.4 µM (active),–
Cc1ccccc1NC(=O)C1CCCN(C(=O)NCc2ccccc2)C1 (stereo unspecified),inactive,–
COc1ccc(C(=O)NC(=S)N2CCNC(=O)C2CC(=O)OC(C)C)cc1 (stereo unspecified),inactive,–
COc1cccc(N2CC(C(=O)NCc3n[nH]c(=O)c4ccccc34)CC2=O)c1 (stereo unspecified),inactive,–
O=[N+]([O-])c1ccc(N/N=C2/CCCCC2c2ccccn2)c([N+](=O)[O-])c1 (stereo unspecified),inactive,–
COc1cccc(N2C(=O)CC(N3CCc4ccccc4C3)C2=O)c1 (stereo unspecified),inactive,–
Cc1ccc(CNC(=O)c2cc(-c3ccccc3C)n(CC3CC(c4cccc([N+](=O)[O-])c4)=NO3)n2)cc1 (stereo unspecified),5.22 µM (active),–
COc1ccc(CCNS(=O)(=O)c2ccc(C(=O)NCc3ccco3)cc2)cc1OC,inactive,–
COc1ccc(/C=N/NC(=O)c2ccc(Cl)cc2)cc1COC(C)=O,inactive,–
CN(Cc1cnccn1)C(=O)c1cc(COc2cccc(C(F)(F)F)c2)on1,inactive,–
Cc1oc2c(c1C(=O)N1CCOCC1)C(=O)c1ccccc1C2=O,4.15 µM (active),–
COCCN(CCOC)c1nc(N)c2c(N)nc3c(c2c1C#N)CC(=O)N3Cc1ccc(Cl)cc1,1.65 µM (active),–
Cc1cc(OCC(=O)Nc2c(C)n(C)n(-c3ccccc3)c2=O)ccc1[N+](=O)[O-],inactive,–
COc1ccc(C(=O)CC(=O)C(=O)Nc2cc([N+](=O)[O-])ccc2OC)cc1,–,-19.7% [at 0.00184 µM] (inactive)
COc1ccc(O)c(/C=N/N=C/c2cccc([N+](=O)[O-])c2)c1,inactive,–
Cc1c(Cl)cccc1NC(=O)CSc1ccc(-c2cccnc2)nn1,inactive,–
CSc1ccc(S(=O)(=O)N2CCC(C(=O)NCc3ccncc3)CC2)cc1,inactive,–
O=C(c1cccc(S(=O)(=O)Nc2ccccc2Cl)c1)N1CCN(C(=O)c2ccco2)CC1,inactive,–
CCn1cc(C(=O)NCCO)c(=O)c2cc(F)c(N3CCN(C)CC3)cc21,inactive,–
Cc1ccc(-c2cn(S(=O)(=O)c3cccc([N+](=O)[O-])c3)nc2N)cc1,3.29 µM (active),–
Cc1cc(Cl)c2oc(C(=O)N(C)C(C)c3ccccn3)c(C)c2c1 (stereo unspecified),inactive,–
O=C(CSc1nc2ccccc2c(=O)[nH]1)Nc1nc(-c2ccc(Br)cc2)cs1,inactive,–

SMILES,Potency,"activity change, negative = inhibition"
C=CCn1cc(C(=O)NCc2ccc(Cl)cc2)c(=O)c2cc(S(=O)(=O)N(CC)CC)ccc21,11.7 µM (active),–
CCC(C)(C)n1nnnc1CN1CCN(c2nc3ccc(C)cc3cc2C#N)CC1,inactive,–
COc1cccc(N2CC(NS(=O)(=O)c3cccs3)CC2=O)c1 (stereo unspecified),inactive,–
O=C(CN1C2=NCCN2c2ccccc21)c1cccs1,inactive,–
Cc1ccc(C)c(-c2nnc(NC(=O)CS(=O)(=O)c3ccccc3)o2)c1,13.1 µM (active),–
CC(C)(C)OC(=O)N1CCC(NC(=O)c2[nH]cnc2C(=O)N[C@@H](Cc2ccccc2)C(=O)OCc2ccccc2)CC1,0.928 µM (active),–
Cc1cc(C)c(C#N)c(SCC(=O)N(CC(C)C)C2CCS(=O)(=O)C2)n1 (stereo unspecified),inactive,–
COc1ccccc1C(=O)N/C(=C/c1ccc2c(c1)OCO2)C(=O)Nc1cccc(C(=O)O)c1,inactive,–
Cc1nc(Cl)cc(N/N=C/c2ccccc2)n1,inactive,–
O=C(OCCN1C(=O)c2ccccc2C1=O)Oc1ccccc1,inactive,–
O=C(COC(=O)c1ncc(Cl)c(Cl)c1Cl)NNC(=O)c1ccccc1,inactive,–
CSc1nccc(NC(=O)c2ccc(C(C)(C)C)cc2)n1,inactive,–
Cc1cccc(N(Cc2ccccc2)C(=O)c2cc(S(=O)(=O)N3CCOCC3)ccc2F)c1,11.7 µM (active),–
Cc1nnc(SCC(=O)NCCOc2ccc(Cl)cc2)n1-c1ccccc1,inactive,–
O=C(CCNC(=O)C1CCN(S(=O)(=O)c2ccccc2)CC1)NC1CC1,inactive,–
COc1ccc(C(=O)NC2CCN(C(=O)Nc3ccc(F)cc3)CC2)cc1,inactive,–
O=C(CCC1CCCCC1)Nc1cc(C(F)(F)F)ccc1N1CCOCC1,11.7 µM (active),–
COC(=O)c1ccc(NC(=O)CSc2nncn2-c2cccnc2)cc1,inactive,–
Cc1cc(S(=O)(=O)NCC(C)C)ccc1OCC(=O)NC1CC1,inactive,–
Cc1ccc(N2CCN(c3ccc([N+](=O)[O-])cn3)CC2)c(C)c1,–,-8.92% [at 0.00184 µM] (inactive)
O=C(COC(=O)/C=C/c1ccc(OC(F)F)cc1)NC1CCCCC1,inactive,–
Cc1ccc(Nc2ncnc3c2cnn3C)c(C)c1,inactive,–
COc1ccc(/C=C/C(=O)c2cc(Br)ccc(=O)c2O)cc1,13.1 µM (active),–
O=C(O)[C@@H]1CCCN1c1ncnc2sc3c(c12)CCC3,inactive,–
CCOC(=O)c1sc(NC(=O)CSc2nc3c(c(=O)n2-c2ccccc2)SCC3)c(C(=O)OCC)c1C,1.65 µM (active),–
COc1ccc(NS(=O)(=O)c2ccc(NC(C)=O)cc2)cc1OC,inactive,–

SMILES,Potency,"activity change, negative = inhibition"
O=C(NNc1ccccc1Cl)C(O)(c1cccc(C(F)(F)F)c1)c1cccc(C(F)(F)F)c1,3.29 µM (active),–
CCN(CC)c1ccc(C(=O)NNC(=O)CCc2nc3ccccc3c(=O)[nH]2)cc1,inactive,–
O=S(=O)(c1cccs1)N1CCN(CCOc2ccccc2)CC1,inactive,–
COc1ccc(C2CC(c3cccs3)=NN2C(=O)CSc2nnc(N)s2)cc1OC (stereo unspecified),inactive,–
O=C(OCCN=C1NS(=O)(=O)c2ccccc21)c1cccc([N+](=O)[O-])c1,inactive,–
COc1c(C)c2c(c(O)c1C/C=C(\C)CCC(=O)O)C(=O)OC2,2.56 µM (active),–
CC(C)Nc1ccc(-n2nc3ccccc3[n+]2[O-])cc1,inactive,–
COC(=O)C(C)Oc1ccc2c(-c3cccc([N+](=O)[O-])c3)cc(=O)oc2c1 (stereo unspecified),inactive,–
Cc1ccc(CNC(=O)c2c(-c3ccccc3)noc2C)cc1,–,2.95% [at 0.00184 µM] (inactive)
Cc1ccc(NC2CCCN(C(=O)CCc3cn[nH]c3)C2)cc1C (stereo unspecified),inactive,–
COc1ccc(CCNCc2c(-c3ccccc3)n(C)c3ccccc23)cc1,11.7 µM (active),–
CCCc1cc(=O)oc2c(C)c(OCC(=O)NCc3ccccn3)ccc12,inactive,–
COCCn1c(SCC(=O)Nc2cc(Cl)ccc2OC)nc2c(c1=O)SC(C)C2 (stereo unspecified),8.28 µM (active),–
Cc1[nH]c2ccccc2c1C(=O)COC(=O)C(C)C,inactive,–
Cc1cccc(-[n+]2c(-c3cccc(Br)c3)[nH]c3nc4ccccc4nc32)c1,13.1 µM (active),–
CC(=O)O[C@H]1c2ccccc2-c2ccccc2[C@@H]1OC(C)=O,inactive,–
CCS(=O)(=O)C1=NSC2=NC(=O)/C(=C\c3ccc(OS(=O)(=O)c4ccccc4)cc3)C(=N)N21,inactive,–
O=C(CN1CCCSc2ccccc21)N1CCN(S(=O)(=O)c2ccccc2)CC1,inactive,–
Cc1ccccc1N1CCN(C2CCCN(C(=O)c3cn4c(C)cccc4n3)C2)CC1 (stereo unspecified),inactive,–
O=C(NNC(=O)c1csc(-c2cccnc2)n1)Nc1ccc(Cl)cc1,8.28 µM (active),–
Cc1ccc(NC(=O)c2c(NC(=O)CCC(=O)O)sc3c2CCCCC3)cc1,inactive,–
COc1cc(OC)c(NC(=O)c2ccc(Br)o2)cc1Cl,8.28 µM (active),–
CCc1cccc(CC)c1NC(=S)Nc1ccc2cn[nH]c2c1,inactive,–
